Experimental data from PubChem BioAssay (Tox21).
Records with an inconclusive call do not appear. Entries that show only a call come without a potency. Active and inactive are the calls of the source. Unless noted, calls follow the shape of the dose curve; as a rule, active = well fitted curve in the direction sought with a large enough effect in the repeat runs; inconclusive = weak or mixed curves; inactive = no such curve, though single readings can be large; an effect the other way counts as inactive or inconclusive.

Columns and labels:
[1] = qHTS assay to identify small molecule agonists of the estrogen receptor alpha (ER-alpha) signaling pathway in the presence of an antagonist - cell viability counter screen (AID 1259386); conditions: VM7Luc4E2 viability, CellTiter-Fluor fluorescence, 22 h; series mostly up to 92.4 µM;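 also: cells exposed to compounds for 22 h at 37 °C before the viability read; nearly all actives have a fitted effect of over 30% in size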
How it was run: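 Cell viability in VM7Luc4E2 cells (endogenous full-length ER-alpha) measured by CellTiter-Fluor fluorescence in the same wells as the luciferase screen. Cells pre-cultured 5 days in charcoal-stripped serum, then treated 22 h with compounds at 15 concentrations plus 10.0nM ICI-182,780.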

[2] = qHTS assay to identify small molecule antagonists of the TGF-beta/Smad signaling pathway - cell viability counter screen (AID 1346824); conditions: SBE-bla HEK293T viability, CellTiter-Glo luminescence; series mostly up to 76.8 µM; also: nearly all actives have a fitted effect of over 50% in size
How it was run: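 SBE-bla HEK 293T cells were plated overnight at 37 C, then given compounds in DMSO plus TGF-beta1 (added as 0.25 ng/mL solution) for 5 hr. After the bla read, CellTiter-Glo was added to the same wells and luminescence read after 30 min at room temperature.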

[3] = qHTS assay to identify small molecule agonists of the TGF-beta/Smad signaling pathway - cell viability counter screen (AID 1346829); conditions: SBE-bla HEK293T viability, CellTiter-Glo luminescence, 5 h; series mostly up to 76.8 µM; also: top concentration of the series differs between compounds; nearly all actives have a fitted effect of over 45% in size
How it was run: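 HEK 293T SBE-bla line, 5 hr compound exposure at 37 C, multiplexed CellTiter-Glo viability read by luminescence.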

[4] = qHTS assay to identify small molecule agonists of the TGF-beta/Smad signaling pathway (AID 1346859; active = well fitted activation curve with a large enough effect in the signal ratio in the repeat runs, not every such curve was filed as active; the % refers to the signal ratio); conditions: SBE-bla HEK293T, TGF-beta/Smad beta-lactamase reporter, 5 h; series mostly up to 76.8 µM
How it was run: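 Smad-responsive beta-lactamase reporter cells (HEK 293T) received compounds from DMSO stocks after overnight attachment, were incubated 5 hr, then treated 2 hr with FRET substrate before dual-emission fluorescence measurement (405 nm excitation).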

[5] = molecular target: Thyrotropin-releasing hormone receptor (Homo sapiens) (UniProt P34981); test: qHTS assay to identify small molecule antagonists of the thyrotropin-releasing hormone receptor (TRHR) signaling pathway (AID 1346877; active = well fitted inhibition curve with a large enough effect in the repeat runs, not every such curve was filed as active); conditions: TRHR-HEK293, TRH-induced calcium fluorescence, antagonist mode; series mostly up to 51.3 µM
How it was run: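 TRHR-expressing HEK293 cells loaded with calcium dye for 2 h at 37 C; compounds pre-incubated 5 min at room temperature before TRH challenge at 1 nM final. Intracellular calcium fluorescence read kinetically for 3 min; 15 concentrations in triplicate.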

[6] = molecular target: Thyrotropin-releasing hormone receptor (Homo sapiens) (UniProt P34981); test: qHTS assay to identify small molecule agonists of the thyrotropin-releasing hormone receptor (TRHR) signaling pathway (AID 1346891; calls by dose curve); conditions: TRHR-HEK293 calcium fluorescence, agonist mode; series mostly up to 57.6 µM
How it was run: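 Agonist-mode calcium mobilisation screen: TRHR-transfected HEK293 cells cultured overnight (18 h), dye-loaded for 2 h at 37 °C, exposed to compounds, and monitored by fluorescence for 3 min.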

[7] = molecular target: Progesterone receptor (Homo sapiens) (UniProt P06401); test: qHTS assay to identify small molecule agonists of the progesterone receptor (PR) signaling pathway (AID 1346784; calls by dose curve; also: nearly all actives have a fitted effect of over 30% in size); conditions: PR-UAS-bla HEK293T, beta-lactamase FRET ratio, 16 h; series mostly up to 92.4 µM
How it was run: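 Agonist mode, quantitative HTS format in a HEK 293T line expressing a UAS-controlled beta-lactamase reporter; 16 hr compound exposure at 37C in 2% charcoal-stripped FBS, then LiveBLAzer B/G FRET fluorescence.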

[8] = molecular target: Progesterone receptor (Homo sapiens) (UniProt P06401); test: qHTS assay to identify small molecule antagonists of the progesterone receptor (PR) signaling pathway (AID 1346795; active = well fitted inhibition curve with a large enough effect in the signal ratio in the repeat runs, not every such curve was filed as active; the % refers to the signal ratio); conditions: PR-UAS-bla HEK293T, beta-lactamase FRET ratio, 16 h; series mostly up to 92.4 µM
How it was run: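 HEK293T PR-UAS-bla reporter cells in charcoal-stripped serum (2%) received compound after a 6 hr settling period, followed by R5020 agonist at 1 nM final; 16 hr incubation preceded the FRET substrate step and fluorescence measurement.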

[9] = qHTS assay to identify small molecule antagonists of the progesterone receptor (PR) signaling pathway - cell viability counter screen (AID 1346798); conditions: PR-UAS-bla HEK293T viability, CellTiter-Glo luminescence, 16 h; series mostly up to 92.4 µM; also: nearly all actives have a fitted effect of over 50% in size
How it was run: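 Same-well multiplex: after 16 hr at 37C with compound and R5020 stimulation, HEK293T cells carrying a UAS-bla reporter received LiveBLAzer substrate (2 hr RT), then CellTiter-Glo (30 min RT) for luminescent viability.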

[10] = qHTS assay to identify small molecule agonists of the progesterone receptor (PR) signaling pathway - cell viability counter screen (AID 1346799; calls by dose curve; also: potency is read from the fitted curve at half-maximal effect; nearly all actives have a fitted effect of over 45% in size); conditions: PR-UAS-bla HEK293T viability, CellTiter-Glo luminescence, 16 h; series mostly up to 92.4 µM
How it was run: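 Counter screen for cytotoxicity: compound-treated PR-UAS-bla HEK293T cells (16 hr, 37C, 5% CO2) were assayed with CellTiter-Glo, luminescence measured after 30 min at room temperature.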

Thyrotropin-releasing hormone receptor (Homo sapiens), sequence (P34981 whole entry, looked up): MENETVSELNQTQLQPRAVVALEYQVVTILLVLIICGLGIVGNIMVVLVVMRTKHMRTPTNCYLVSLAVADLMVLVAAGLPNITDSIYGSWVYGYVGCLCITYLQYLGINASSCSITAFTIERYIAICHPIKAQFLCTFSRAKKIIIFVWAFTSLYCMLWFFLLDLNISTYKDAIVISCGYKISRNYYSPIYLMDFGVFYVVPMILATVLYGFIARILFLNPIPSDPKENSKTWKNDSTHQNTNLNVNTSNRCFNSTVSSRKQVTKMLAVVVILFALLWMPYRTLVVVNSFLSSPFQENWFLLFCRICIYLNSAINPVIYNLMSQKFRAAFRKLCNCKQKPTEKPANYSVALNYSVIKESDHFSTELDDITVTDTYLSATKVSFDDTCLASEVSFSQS
Progesterone receptor (Homo sapiens), sequence (P06401 whole entry, looked up): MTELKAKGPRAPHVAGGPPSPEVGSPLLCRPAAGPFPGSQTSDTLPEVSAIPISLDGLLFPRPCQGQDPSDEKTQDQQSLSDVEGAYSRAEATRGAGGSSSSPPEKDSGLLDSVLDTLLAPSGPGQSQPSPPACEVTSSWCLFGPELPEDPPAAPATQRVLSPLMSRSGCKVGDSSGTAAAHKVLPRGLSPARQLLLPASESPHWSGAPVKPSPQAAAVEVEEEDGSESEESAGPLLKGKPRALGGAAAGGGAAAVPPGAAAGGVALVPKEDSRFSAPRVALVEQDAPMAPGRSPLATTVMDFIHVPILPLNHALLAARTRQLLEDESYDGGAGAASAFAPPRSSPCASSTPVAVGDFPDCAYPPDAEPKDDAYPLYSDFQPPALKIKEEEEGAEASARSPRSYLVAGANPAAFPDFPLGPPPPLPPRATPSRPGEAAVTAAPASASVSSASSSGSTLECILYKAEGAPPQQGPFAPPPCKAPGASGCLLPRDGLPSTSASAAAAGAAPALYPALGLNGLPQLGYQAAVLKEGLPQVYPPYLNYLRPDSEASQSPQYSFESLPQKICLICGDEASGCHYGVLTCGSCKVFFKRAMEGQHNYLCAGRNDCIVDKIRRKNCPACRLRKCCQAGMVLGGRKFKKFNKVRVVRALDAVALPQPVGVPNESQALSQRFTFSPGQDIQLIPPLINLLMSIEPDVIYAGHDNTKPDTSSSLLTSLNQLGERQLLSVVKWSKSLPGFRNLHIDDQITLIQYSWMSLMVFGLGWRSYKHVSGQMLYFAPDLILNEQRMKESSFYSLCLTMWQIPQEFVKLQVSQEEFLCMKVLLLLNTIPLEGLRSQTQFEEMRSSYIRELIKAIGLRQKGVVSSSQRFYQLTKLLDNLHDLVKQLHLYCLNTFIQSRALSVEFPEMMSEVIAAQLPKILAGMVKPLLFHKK

SMILES | Potency [1] | Potency [2] | outcome [3] | Potency [4] | outcome [5] | Potency [6] | Potency [7] | Potency [8] | Potency [9] | Potency [10]
ClCCOCCOCCCl | inactive | inactive | inactive | inactive | inactive | inactive | – | – | – | –
O=C1OC(CN2CCOCC2)CN1/N=C/c1ccc([N+](=O)[O-])o1 (configuration not stated) | – | inactive | inactive | inactive | – | – | inactive | inactive | inactive | –
C=CC(=O)OCCOCCOC(=O)C=C | – | – | inactive | inactive | inactive | inactive | – | – | – | –
COc1cc2c(cc1OC)C(C(C(=O)N(CCc1ccc(OC)c(OC)c1OC)CCc1ccc(OC)c(OC)c1OC)c1ccccc1)=NCC2 (configuration not stated) | – | inactive | inactive | inactive | inactive | inactive | – | inactive | – | –
OCCN1CCN(CCCN2c3ccccc3C=Cc3ccccc32)CC1 | – | inactive | inactive | inactive | – | – | – | inactive | – | –
C[C@H](CCC(=O)O)[C@H]1CC[C@H]2[C@@H]3CC[C@@H]4C[C@H](O)CC[C@]4(C)[C@H]3C[C@H](O)[C@]12C | inactive | inactive | inactive | – | inactive | inactive | – | – | – | 54.6 µM (active)
